# The list is not random: actives were taken first. Their share in the collection is about 15%.
# RORg inh = qHTS for inhibitors of ROR gamma transcriptional activity; Nuclear receptor ROR-gamma (Mus musculus), P51450; Drosophila S2 Gal4-RORgamma UAS-luciferase reporter, 20 h; Potency, µM (series often up to 53.6 µM), for the others: at the highest dose activity change, negative = inhibition, most hits filed as inhibitors; 5.4% of 310,000 active; AID 2551, 2010; note: nearly all actives have a fitted effect of over 60% in size
# Target sequence (P51450 whole entry, looked up, the tested form may be a part): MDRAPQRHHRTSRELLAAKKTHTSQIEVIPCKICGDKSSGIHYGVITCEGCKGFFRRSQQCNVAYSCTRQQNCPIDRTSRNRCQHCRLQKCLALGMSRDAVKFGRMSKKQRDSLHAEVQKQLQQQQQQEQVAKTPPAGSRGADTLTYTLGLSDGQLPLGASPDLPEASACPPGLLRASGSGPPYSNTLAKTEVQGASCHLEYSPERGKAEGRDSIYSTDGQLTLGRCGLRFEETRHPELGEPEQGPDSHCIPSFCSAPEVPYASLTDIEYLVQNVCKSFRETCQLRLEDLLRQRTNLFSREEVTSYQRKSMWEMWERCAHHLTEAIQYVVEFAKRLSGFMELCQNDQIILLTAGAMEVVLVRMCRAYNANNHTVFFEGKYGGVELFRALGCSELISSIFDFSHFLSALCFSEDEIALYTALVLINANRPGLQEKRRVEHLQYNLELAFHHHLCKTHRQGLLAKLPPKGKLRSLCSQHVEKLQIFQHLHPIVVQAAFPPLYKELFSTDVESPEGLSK
#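 Stable Schneider cell line, Gal4 DNA-binding domain fused to ROR gamma, UAS-luciferase. Cmpd 1 hr RT → CuSO4 700 uM final → 20 hr RT → luciferase reagent 10 min → luminescence.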
# ALOX12 inh = Primary qHTS assay for inhibitors of human arachidonate 12S-lipoxygenase (ALOX12): Round 2; Potency, µM (top dose mostly 108 µM), inactives show at the top dose activity change, negative = inhibition, hits mostly inhibitors; purified 12hLO, xylenol orange hydroperoxide absorbance; 1.1% of 580,000 active; Polyunsaturated fatty acid lipoxygenase ALOX12 (Homo sapiens), P18054
#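 Purified human 12hLO at 150 nM in 25 mM Hepes, 0.01% Triton X-100, pH 7.0, preincubated 15 min at room temperature with compound. Reaction started with 40 uM arachidonic acid, 30 min at room temperature. Hydroperoxide measured by Fe-xylenol orange, 573/405 nm absorbance ratio.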
# Gal4-VP16 FLuc = VP16 counterscreen qHTS for inhibitors of ROR gamma transcriptional activity; Drosophila S2 Gal4-VP16 UAS-luciferase, luminescence, 20 h; Potency, µM (series often up to 53.6 µM), for the others: at the highest dose activity, negative = inhibition, usual class: inhibitors; 3.5% of 310,000 active;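 note: Gal4-VP16 expression switched on by copper sulfate through the metallothionein promoter; nearly all actives have a fitted effect of over 50% in size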
# TDP1 cell CPT = qHTS for Inhibitors of human tyrosyl-DNA phosphodiesterase 1 (TDP1): qHTS in cells in presence of CPT. chicken DT40 Tdp1-/-;hTDP1 cells + 20 nM CPT, ATP luminescence, 48 h. Potency, µM (highest dose often 46.2 µM), for the others: top-dose activity change, negative = growth inhibition, hits mostly inhibitors. 12% of 420,000 active. AID 686979, 2013; note: nearly all actives have a fitted effect of over 55% in size
#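 Cell growth measured by CellTiter-Glo luminescence after a minimum 48 h, 37 C compound exposure with 20 nM CPT in Tdp1-knockout DT40 cells stably expressing hTDP1, seeded 400/well; qHTS titration format.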
# ELG1 DNA repair = qHTS screen for small molecules that inhibit ELG1-dependent DNA repair in human embryonic kidney (HEK293T) cells expressing luciferase-tagged ELG1 | 2.3% of 330,000 active | HEK293T ELG1-luciferase reporter, luminescence, 16 h; DNA damage induced by 5-fluorouridine | Potency, µM (series often up to 46.1 µM), inactives show top-dose activity change, negative = inhibition, hits mostly inhibitors; note: nearly all actives have a fitted effect of over 55% in size
#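 HEK293T cells expressing luciferase-tagged ELG1 (2,000/well) received 5-Fluorouridine plus compound or DMSO for 16 hr at 37 °C. Luciferase was read by ONE-Glo luminescence after 30 min at room temperature.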
# TDP1 cell noCPT = qHTS for Inhibitors of human tyrosyl-DNA phosphodiesterase 1 (TDP1): qHTS in cells in absence of CPT | DT40 Tdp1-/- hTDP1 cells, no CPT, ATP luminescence, 48 h | Potency, µM (doses to about 46.2 µM), without a hit: at the top dose activity change, negative = growth inhibition, hits mostly inhibitors | 15% of 420,000 active | AID 686978, 2013; note: nearly all actives have a fitted effect of over 55% in size
#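 Seeded 400 DT40-hTDP1 cells/well (vehicle DMSO, no 20 nM CPT); pinned compounds; ≥48 hr at 37 °C; CellTiter-Glo luminescence as viability measure.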
# Active calls of the source: *; ? = inconclusive; nt = not tested or not shown; [ ] = remark or other dose. Calls come from the whole dose curve; as a rule, active = well fitted curve in the direction sought with a large enough effect; inconclusive = small, poorly fitted or top-dose-only effect, or another doubt; inactive = no such curve, though single readings can be large; an effect the other way counts as inactive or inconclusive. % is set by controls: 0 for no effect and ±100 for the full control effect; potency is the fitted concentration of half-maximal effect.
SMILES,RORg inh,ALOX12 inh,Gal4-VP16 FLuc,TDP1 cell CPT,ELG1 DNA repair,TDP1 cell noCPT
COc1ccc(-n2c(-c3ccc(Cl)cc3)c[nH]c2=S)cc1,0.45µM*,?,2.8µM*,-22%,0%,-8%
COc1ccccc1N(C)S(=O)(=O)c1ccc(C(=O)N(C)Cc2cccc(OC)c2OC)cc1,nt,8%,nt,?,nt,21µM*
CCOC(=O)[C@]12CCCC=C1N(Cc1ccco1)C(=O)[C@H](CC(=O)NCC13CC4CC(CC(C4)C1)C3)C2,nt,?,nt,26µM*,nt,?
CC(C(=O)N(C)C1CCS(=O)(=O)C1)N1C(=O)/C(=C/c2ccc(F)cc2)SC1=S (centres undefined),-7%,?,16µM*,?,10%,?
Cc1ccc(-c2noc(CN(C(=O)c3cccs3)C(C)C)n2)cc1,1%,?,-4%,?,0%,?
CCC(=O)N=c1sc2cc(F)cc(F)c2n1C,nt,2%,nt,3%,nt,-7%
CC1CCN(c2ccc(NC(=S)NC(=O)c3ccco3)cc2)CC1,3.2µM*,-15%,7.1µM*,-21%,?,?
O=C(C[C@H]1C/C=C\C[C@H](NC(=O)OCC2c3ccccc3-c3ccccc32)C(=O)OC[C@@H]2CCCN2C1=O)N[C@H](CO)Cc1ccccc1,nt,nt,nt,10µM*,16%,9.2µM*
CCN(CC)c1ccc(NC(=O)c2cc(CN3CCCC3)on2)c(C)c1,nt,-5%,nt,16µM*,nt,13µM*
Cc1[nH]n(-c2ccc([N+](=O)[O-])cc2)c(=O)c1/C=N/N1CCOCC1,-3%,-22%,5%,12µM*,?,?
CC1=C(C(=O)Nc2cc(C(=O)N3CCN(c4ccc(Cl)cc4)CC3)ccc2C)SCCO1,nt,4%,nt,18µM*,nt,15µM*
C[C@@H](Oc1cc(-n2cnc3ccc(CN4CCN(C)CC4)cc32)sc1C(N)=O)c1ccccc1C(F)(F)F,nt,-15%[57.4 µM],nt,nt,nt,nt
Cc1c(/C=C/C(=O)c2cccs2)cnn1C,25%,32%,24%,16µM*,?,?
COc1cc(C)c(Cl)cc1S(=O)(=O)NCc1ccncc1,11%,nt,-15%,nt,?,nt
C#CCN1C(=O)CC[C@@H](S(=O)(=O)c2ccccc2)[C@@H]1c1ccccc1,nt,9%,nt,nt,nt,nt
C=CC[C@@H](CC(=O)N(CCO)Cc1ccccc1)C(=O)N[C@@H](COC(=O)[C@H](CC=C)CC(=O)OC(C)(C)C)Cc1c[nH]c2ccccc12,nt,-11%,nt,?,?,?
CN(CCO)C(=O)c1nc(-c2ccc3cc[nH]c3c2)no1,nt,-5%,nt,nt,nt,nt
CCCCc1ccc(-n2nnnc2SCC(=O)Nc2cc(OC)c([N+](=O)[O-])cc2C)cc1,9%,7%,?,?,3%,18µM*
Cc1ccc(N2CCC3(CCCN3Cc3ccc4nsnc4c3)CC2)nn1,nt,52%,nt,nt,nt,nt
COc1cc(CNCc2ccccn2)ccc1OCC(=O)NC1CCCCC1,-5%,5%,-7%,-21%,7%,-24%
C=CCn1c(-c2ccc(OC)c(OC)c2)cs/c1=N\c1ccccn1,?,?,?,?,-26%,?
CCCS(=O)(=O)N1CCCC(C(=O)N2CCC(Cc3ccccc3)CC2)C1 (centres undefined),1%,0%,-3%,?,-19%,15µM*
CCc1cccc2c1Sc1ccccc1CC2N1CCNCC1 (centres undefined),nt,?,nt,16µM*,nt,16µM*
CN1CCN(S(=O)(=O)c2cc3cc(Cl)ccc3oc2=O)CC1,nt,17%,nt,nt,nt,nt
N#CC(=Cc1ccc(O)c(O)c1)C(=O)NCc1ccccc1,nt,27%[57.4 µM],nt,?,nt,?
SMILES,RORg inh,ALOX12 inh,Gal4-VP16 FLuc,TDP1 cell CPT,ELG1 DNA repair,TDP1 cell noCPT
Cn1nc(C(C)(C)C)c([N+](=O)[O-])c1C(=O)Nc1ccc(Br)cc1,?,46%,-2%,?,?,23µM*
CC(C)NCCCCOc1cccc(Br)c1,-14%,?,-2%,?,-4%,23µM*
CCc1cc2c(=O)c(-c3nc4ccccc4n3C)c(C)oc2c(CN2CCN(C)CC2)c1O,5%,nt,-7%,nt,-14%,nt
CCN1C(=O)/C(=C\c2ccc(-c3cccc(C(=O)OC)c3)o2)SC1=Nc1ccc(C(=O)O)cc1,15%,50µM*,1%,nt,0%,nt
O=C(Nc1cccc(Cl)c1)c1cc(-c2ccc3c(c2)OCCO3)on1,nt,-19%,nt,?,nt,12µM*
Cc1ccc(C)c(OCCC(=O)N2CCN(S(=O)(=O)c3cccs3)CC2)c1,nt,5%,nt,nt,nt,nt
COc1ccccc1-n1c(=O)c2c3c(sc2n(Cc2ccccc2F)c1=O)CN(C(C)=O)CC3,nt,?,nt,-22%,nt,-9%
COc1cc(NC(=O)Nc2ccccc2OCc2cc(=O)n3cccc(C)c3n2)cc(OC)c1,nt,0%,nt,nt,nt,nt
CCCCCCN1C[C@H](n2cc(-c3ccc(F)cc3)nn2)[C@@H](O)C[C@@H]1c1ccc(C)cc1,nt,?,nt,13µM*,nt,13µM*
OC[C@@H]1CN(Cc2cccc3[nH]ccc23)C[C@H]1c1ccncc1,nt,225%,nt,nt,nt,nt
Cc1nn(C)c(Cl)c1NC(=O)OCc1ccc(Cl)cc1Cl,?,-9%,8.9µM*,15µM*,-12%,13µM*
Cc1nc(CCC(=O)N2CCCC(CCc3c(F)cccc3F)C2)n[nH]1 (centres undefined),nt,27%,nt,nt,nt,nt
CCCNC(=O)Cc1c(C)nc2nc(N)nn2c1C,nt,4%,nt,nt,nt,nt
OCC1(Cc2ccccc2)CCN(Cc2cnn(-c3ccccc3F)c2)CC1,-24%,5%,6%,0%,-4%,-20%
CC(C)(C)c1cc(C(=O)N/N=C/c2ccccc2O)n(-c2ccccc2)n1,0.63µM*,21%,1.1µM*,6.5µM*,?,6.5µM*
CCCC(=O)Nc1ccc(C2C(=O)c3ccccc3C2=O)cc1,11µM*,-4%,11µM*,16µM*,?,?
Cn1/c(=N/N=C/c2ccc(N3CCOCC3)cc2)sc2ccccc21,?,0%,?,?,?,7%
Cc1cc(C)n(-c2ccn(Cc3ccc(Cl)cc3Cl)c(=O)n2)n1,-6%,?,0%,21µM*,?,16µM*
CC(=O)N1CCC2(CC1)CN(C(=O)C1CCN(C)CC1)Cc1ccccc1O2,nt,10%[6.33 µM],nt,nt,nt,nt

# Screening data (PubChem BioAssay)
